FLuc counter – qHTS profiling assay for firefly luciferase inhibitor/activator using purifed enzyme and Km concentrations of substrates (counterscreen for miR-21 project); 360,000 tested, 6.9% active; purified FLuc, Km substrates, luminescence inhibition; Luciferin 4-monooxygenase (Photinus pyralis), P08659; Potency, µM (doses to about 57.5 µM), usual class: inhibitors; further: nearly all actives have a fitted effect of over 55% in size
Target sequence (P08659 whole entry, looked up): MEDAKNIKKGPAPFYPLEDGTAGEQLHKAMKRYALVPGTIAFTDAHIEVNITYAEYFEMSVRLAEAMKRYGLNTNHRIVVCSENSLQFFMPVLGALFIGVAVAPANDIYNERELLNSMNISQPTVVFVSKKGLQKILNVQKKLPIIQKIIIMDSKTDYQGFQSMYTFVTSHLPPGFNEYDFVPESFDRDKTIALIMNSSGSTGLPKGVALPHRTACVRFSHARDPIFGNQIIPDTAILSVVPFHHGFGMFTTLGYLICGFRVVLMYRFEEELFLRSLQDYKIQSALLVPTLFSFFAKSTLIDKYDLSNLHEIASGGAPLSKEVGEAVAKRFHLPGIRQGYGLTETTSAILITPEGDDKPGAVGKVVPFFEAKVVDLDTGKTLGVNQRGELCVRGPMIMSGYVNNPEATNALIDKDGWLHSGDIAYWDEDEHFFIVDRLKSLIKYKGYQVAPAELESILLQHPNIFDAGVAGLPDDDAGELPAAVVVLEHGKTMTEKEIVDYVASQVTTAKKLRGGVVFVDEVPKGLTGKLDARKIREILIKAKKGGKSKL
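Purified P. pyralis luciferase (10nM final) with 10uM D-luciferin and 10uM ATP (Km levels) in 50mM Tris acetate pH 7.5, 10mM Mg acetate, 0.01% Tween-20, 0.05% BSA; qHTS 6-point titration, ~60 µM downward; luminescence read.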
NPC1 prom act – qHTS Assay for NPC1 Promoter Activators; Huh7 NPC1 promoter luciferase reporter, 24 h; Potency, µM (highest dose often 9.22 µM), hits mostly activators; 320,000 tested, 2.4% active; further: nearly all actives have a fitted effect of over 60% in size
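Readout is luciferase luminescence, reflecting NPC1 promoter activation in stably transfected Huh7 cells after 24 h compound exposure at 37 °C in reduced-serum medium with 10% FBS.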
Rab9 prom act – qHTS Assay for Rab9 Promoter Activators. Huh7 Rab9 promoter-luciferase reporter, luminescence, 24 h. 320,000 tested, 2.8% active. AID 485297, 2010. Potency, µM (titrated, usually from 9.22 µM), actives largely listed as activators; further: nearly all actives have a fitted effect of over 60% in size
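Huh7 cells stably carrying Rab9 promoter–luciferase reporter, plated 1500 cells/well, compound added after 2 h and incubated 24 h at 37 °C; luciferase luminescence then read after 10 min with detection reagent.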
ELG1 genotoxic – qHTS screen for small molecules that induce genotoxicity in human embryonic kidney (HEK293T) cells expressing luciferase-tagged ELG1. 330,000 tested, 1.3% active. HEK293T ELG1-luciferase reporter, luminescence, 16 h. AID 504466, 2011. Potency, µM (titrated, usually from 46 µM), hits mostly activators; further: nearly all actives have a fitted effect of over 60% in size
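HEK293T cells expressing luciferase-tagged ELG1 were exposed to compound or DMSO vehicle for 16 hr at 37 °C and 5% CO2. Luciferase activity was then measured with ONE-Glo after 30 min at room temperature.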
ELG1 repair inh – qHTS screen for small molecules that inhibit ELG1-dependent DNA repair in human embryonic kidney (HEK293T) cells expressing luciferase-tagged ELG1 | HEK293T ELG1-luciferase reporter, luminescence, 16 h; DNA damage induced by 5-fluorouridine | Potency, µM (titrated, usually from 46.1 µM), actives largely listed as inhibitors | 330,000 tested, 2.3% active | AID 504467, 2011; further: nearly all actives have a fitted effect of over 55% in size
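Step one: seed 2,000 cells per well. Step two: pin-transfer compound or DMSO alongside 5-fluorouridine. Step three: incubate 16 hr, 37 °C, 5% CO2. Step four: add ONE-Glo, wait 30 min, read luminescence.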
SMN2 splice up – qHTS Assay for Enhancers of SMN2 Splice Variant Expression; HEK293 SMN2-luciferase splicing reporter, luminescence, 30-36 h; 210,000 tested, 2.8% active; Potency, µM (series often up to 46.1 µM), most hits filed as activators; further: nearly all actives have a fitted effect of over 55% in size
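qHTS luciferase splicing reporter: luminescence rises when SMN2 exon 7 is included in transfected HEK293 cells. Compound exposure lasted 30-36 h at 37C, with 4.5 mM final sodium butyrate as control, followed by a ONE-Glo read.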
ELG1 FLuc counter – qHTS screen for small molecules that inhibit ELG1-dependent DNA repair: Hit Confirmation in Cell-Based Luciferin Assay; shares compounds with ELG1 repair inh; cell-free firefly luciferase luminescence counter-screen, ViewLux; Potency, µM (top dose mostly 46.1 µM), actives largely listed as inhibitors; 350 tested, 3% active
ELG1 Luc conf – HTS assay for small molecules that inhibit ELG1-dependent DNA repair in human embryonic kidney (HEK293T) cells expressing luciferase-tagged ELG1: Hit Confirmation | shares compounds with ELG1 repair inh | HEK293T ELG1-luciferase levels, luminescence; cells co-treated with 5-fluorouridine | Potency, µM (titrated, usually from 46.1 µM), hits mostly inhibitors | 670 tested, 68% active; further: nearly all actives have a fitted effect of over 55% in size
ELG1-Luc MMS – inhibits ELG1-dependent repair under MMS stimulation in HEK293T cells; 670 tested, 53% active; HEK293T luciferase-tagged ELG1 level, MMS stimulated; shares compounds with ELG1 repair inh; Potency, µM (titrated, usually from 46.1 µM), actives largely listed as inhibitors; further: nearly all actives have a fitted effect of over 60% in size
ELG1 5-FU – qHTS screen for small molecules that inhibit ELG1-dependent DNA repair: Hit Confirmation with 5FU Viability. 670 tested, under 10 active. cell viability with 5-FU, ELG1-dependent repair. Potency, µM (top dose mostly 46.1 µM), actives largely listed as cytotoxic. AID 624250, 2012. shares compounds with ELG1 repair inh;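 further: ELG1-luc HEK293T cells cotreated with 5-fluorouridine at 10 µM final; viability measured 16 h after compound addition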
ELG1 MMS viab – qHTS screen for small molecules that inhibit ELG1-dependent DNA repair: Hit Confirmation with MMS Viability; 670 tested, 33% active; Cell viability with MMS, ELG1-dependent DNA repair; shares compounds with ELG1 repair inh; Potency, µM (highest dose often 46.1 µM), most hits filed as cytotoxic;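 further: ELG1-luc HEK293T cells co-treated with 10 µM MMS; viability read 16 h after compound addition; nearly all actives have a fitted effect of over 60% in size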
ELG1 unstim viab – qHTS screen for small molecules that inhibit ELG1-dependent DNA repair: Hit Confirmation with Unstimulated Viability Assay | cell viability counter-screen, unstimulated, luminescence | 900 tested, 8% active | shares compounds with ELG1 repair inh | Potency, µM (series often up to 45.9 µM), usual class: cytotoxic;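 further: compound exposure lasted 16 hours before reading; nearly all actives have a fitted effect of over 55% in size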
FLuc biochem – qHTS screen for small molecules that inhibit ELG1-dependent DNA repair: Hit Confirmation in Biochemical Luciferin Assay | shares compounds with ELG1 repair inh | purified firefly luciferase, luminescence counter-screen | Potency, µM (top dose mostly 57.5 µM), actives largely listed as inhibitors | 350 tested, 10% active
Large screens that a line does not name were inactive (follow-up assays come after a bar, where shown). Hits are enriched below; roughly 9.2% of the tested compounds scored in any of these assays. The call rests on the fitted dose curve; in most records, active means well fitted curve in the direction sought with a large enough effect; inconclusive means small, poorly fitted or top-dose-only effect, or another doubt; inactive means no such curve, though single readings can be large; an effect the other way counts as inactive or inconclusive.

CC(=O)Nc1ccc(NC(=O)C(C)OC(=O)c2cccs2)cc1 (stereo not given)	none (no result: FLuc counter, SMN2 splice up)
Cc1cccc(OCC(=O)Nc2cccc(C(=O)Nc3ccccc3C(=O)O)c2)c1	FLuc counter inconclusive
Cc1cc(C)c(C)c(S(=O)(=O)N2CCC(C(=O)OCC(=O)NC3CCS(=O)(=O)C3)CC2)c1C (stereo not given)	none (no result: FLuc counter, NPC1 prom act, Rab9 prom act, SMN2 splice up)
CCN(CC)S(=O)(=O)c1ccc(-c2cn3cc(Cl)ccc3n2)cc1	FLuc counter inconclusive (no result: SMN2 splice up)
COc1ccc(S(=O)(=O)n2nc(OC(=O)c3c(-c4ccccc4Cl)noc3C)cc2N)cc1	none
COc1cc(C)c(C(=O)CSc2nnc(CNC(=O)c3ccco3)n2C)cc1C	none (no result: SMN2 splice up)
O=C(Nc1ccccc1-c1nc2ccccc2s1)c1ccc(F)cc1	none (no result: NPC1 prom act, Rab9 prom act, ELG1 genotoxic, ELG1 repair inh)
O=C(CSc1nc2ccccc2c(=O)n1-c1ccccc1)N/N=C/C=C/c1ccccc1[N+](=O)[O-]	ELG1 repair inh 2.9µM | ELG1 FLuc counter inactive | ELG1 Luc conf 10µM | ELG1-Luc MMS inactive | ELG1 5-FU inconclusive | ELG1 MMS viab inconclusive | ELG1 unstim viab inactive | FLuc biochem inactive
Cc1ccc(NC(=O)CNCc2ccccc2)c(Br)c1	FLuc counter inconclusive, ELG1 genotoxic inconclusive, ELG1 repair inh inconclusive
O=C(O)c1cccc(Nc2nc(N3CCOCC3)nc(N3CCOCC3)n2)c1	none | ELG1 FLuc counter inactive | ELG1 Luc conf inactive | ELG1-Luc MMS inactive | ELG1 5-FU inactive | ELG1 MMS viab inactive | ELG1 unstim viab inactive | FLuc biochem inactive
O=C(Nc1ccc(O)c(-c2nc3ccccc3s2)c1)c1cccs1	FLuc counter inconclusive, ELG1 repair inh inconclusive
CCn1nc(C(=O)Nc2nc(-c3ccccn3)cs2)c2ccccc2c1=O	ELG1 repair inh 4.1µM (no result: SMN2 splice up) | ELG1 Luc conf 4.4µM | ELG1-Luc MMS 7.9µM | ELG1 5-FU inactive | ELG1 MMS viab 13µM | ELG1 unstim viab inconclusive
C=CCn1c(Oc2ccccc2F)nc2c1c(=O)n(C)c(=O)n2C	ELG1 repair inh 4.11µM (no result: SMN2 splice up) | ELG1 Luc conf 17.7µM | ELG1-Luc MMS 19.9µM | ELG1 5-FU inconclusive | ELG1 MMS viab inactive | ELG1 unstim viab inactive
CN1CCN(c2ccccc2NC(=O)c2ccc3c(c2)OCCO3)CC1	none (no result: SMN2 splice up)
CCOc1ccc(-c2[nH]ncc2-c2ccc(OC)c(OC)c2)c(O)c1	ELG1 repair inh 2.3µM | ELG1 Luc conf 13µM | ELG1-Luc MMS inconclusive | ELG1 5-FU inactive | ELG1 MMS viab inconclusive | ELG1 unstim viab inconclusive
COc1ccc(-n2c(C)c(C(C)=O)c3cc(OC(C)=O)ccc32)cc1	ELG1 repair inh 0.82µM (no result: SMN2 splice up) | ELG1 FLuc counter inactive | ELG1 Luc conf 0.63µM | ELG1-Luc MMS inconclusive | ELG1 5-FU inactive | ELG1 MMS viab inactive | ELG1 unstim viab inactive | FLuc biochem inactive
COc1ccc(/C=C/c2ccc3ccccc3n2)cc1OC	none (no result: FLuc counter, NPC1 prom act, Rab9 prom act, ELG1 genotoxic, ELG1 repair inh, SMN2 splice up) | ELG1 FLuc counter inactive | ELG1 unstim viab inconclusive | FLuc biochem inconclusive
COc1ccc(Cn2cc(S(=O)(=O)c3ccc(C)cc3)c(=O)c3cc(F)ccc32)cc1	none (no result: NPC1 prom act, Rab9 prom act, ELG1 genotoxic, ELG1 repair inh)
CSc1nc(N)nc2c1ncn2CC(=O)N1CCN(Cc2c(C)cc(C)cc2C)CC1	ELG1 repair inh 2.3µM (no result: FLuc counter, NPC1 prom act, Rab9 prom act, SMN2 splice up) | ELG1 Luc conf inconclusive | ELG1-Luc MMS 0.71µM | ELG1 5-FU inactive | ELG1 MMS viab 1.3µM | ELG1 unstim viab inconclusive
COc1cc(OC)c2c(-c3cccc(-c4ccc(N(C)C)cc4)c3)cc(=O)oc2c1	ELG1 genotoxic 2.6µM, ELG1 repair inh inconclusive (no result: FLuc counter, NPC1 prom act, Rab9 prom act, SMN2 splice up) | ELG1 unstim viab inactive
Cc1ccc(S(=O)(=O)N2CCCCC2)cc1NC(=O)CNc1ccc(C(F)(F)F)cc1	ELG1 repair inh 3.7µM (no result: SMN2 splice up) | ELG1 Luc conf inconclusive | ELG1-Luc MMS 31µM | ELG1 5-FU inactive | ELG1 MMS viab 28µM | ELG1 unstim viab inconclusive
COc1ccc(CC(=O)Nc2cc(S(=O)(=O)N3CCCCC3)ccc2C)cc1OC	ELG1 repair inh 2.1µM (no result: SMN2 splice up) | ELG1 Luc conf inconclusive | ELG1-Luc MMS 1.4µM | ELG1 5-FU inactive | ELG1 MMS viab 2.5µM | ELG1 unstim viab inconclusive
Cc1nn(-c2ccccc2)c(C)c1C(=O)OCC(=O)c1c(N)n(CC(C)C)c(=O)n(C)c1=O	ELG1 repair inh 3.26µM | ELG1 Luc conf 3.97µM | ELG1-Luc MMS 0.791µM | ELG1 5-FU inconclusive | ELG1 MMS viab 1.25µM | ELG1 unstim viab inconclusive
CC1(C)CC2CC(C)(CN2C(=O)COC(=O)c2ccc(NC(=O)CC#N)cc2)C1 (stereo not given)	none (no result: FLuc counter, NPC1 prom act, Rab9 prom act, SMN2 splice up)
